HCMV antiviral: blocks human cytomegalovirus replication; HFF cells, HCMV-luciferase reporter, 72 h; active compounds read low; activity change, negative = inhibition, % at 57.5 µM; 4.5% of 410,000 active; in the data active = activity change below about -60%; inconclusive = no clear call, values can overlap the other calls; inactive = above about -39%
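Screen run at 2 compound doses on HFFs infected with reporter HCMV, MOI 1 PFU/cell. Luciferase activity from cell lysates at 72 h post infection gave inhibition relative to buffer-only and Salinomycin wells.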
MARV entry inh: Marburg virus entry inhibition; Marburg virus pseudotyped entry inhibition, cell reporter; Potency, µM (highest dose often 37.8 µM), most hits filed as inhibitors; 1.8% of 300,000 active; calls by dose curve; tested in HEK293 cells
FMDV antiviral: blocks foot and mouth disease virus; 1.2% of 410,000 active; FMDV antiviral cell-based qHTS; AID 1159524; Potency, µM (top dose mostly 57.9 µM), actives largely listed as inhibitors; calls by dose curve; tested in HEK293T cells; also: read-out not given here; nearly all actives have a fitted effect of over 45% in size
Lassa entry inh: blocks Lassa virus binding to or entry into cells | Lassa virus pseudotype entry inhibition, cell reporter | 1.2% of 300,000 active | Potency, µM (titrated, usually from 37.9 µM), hits mostly inhibitors; calls by dose curve; tested in HEK293 cells; also: nearly all actives have a fitted effect of over 50% in size
HCV inhibitor: inhibitors of hepatitis C virus infection; Huh7.5.1 HCVcc-Cre infection, luciferase reporter, 44 h; Potency, µM (doses to about 41.8 µM), hits mostly inhibitors; 3.4% of 340,000 active; AID 651820; active = well fitted inhibition curve with a large enough effect; inconclusive = small, poorly fitted or top-dose-only effect, or another doubt; inactive = no such curve, though single readings can be large or run the other way
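1,000 cells/well; 4 h culture; + compound; + HCVcc-Cre (~0.5 moi); 44 h; luciferase substrate, RT 15 min; read 15 sec.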
Of the large screens only hits and unclear results are named; the others gave an inactive call. A selection: hits, their analogues and other compounds. The true share with any hit is near 7.9%.

CCOC(=O)/C=c1\s/c(=C\c2c(OC)ccc3ccccc23)c(=O)n1CC(=O)NCC1CCCO1 (stereo not given)	HCMV antiviral -94.7, MARV entry inh inconclusive, Lassa entry inh inconclusive, HCV inhibitor inconclusive
CC(C)Cn1c(SCC(=O)Nc2cc(Cl)c(Cl)cc2Cl)nc(O)cc1=O	MARV entry inh inconclusive
S=C(c1cn(CCOc2cccc3ccccc23)c2ccccc12)N1CCCC1	HCMV antiviral -76.7, FMDV antiviral inconclusive, HCV inhibitor inconclusive
COc1ccc(N2CC(NC(=O)C(c3ccccc3)c3ccccc3)CC2=O)cc1 (stereo not given)	none (no result: MARV entry inh, HCV inhibitor)
COC(=O)c1scc(-c2ccc(C)cc2)c1S(=O)(=O)N1CCN(c2ccc(OC)cc2)CC1	none (no result: MARV entry inh, HCV inhibitor)
c1ccc(OCCNc2ccn3nc(-c4cccs4)cc3n2)cc1	none (no result: MARV entry inh, Lassa entry inh, HCV inhibitor)
CC1(C)N=C(SCC(=O)Nc2ccc(Cl)cc2)C(c2ccc(Cl)cc2)=N1	FMDV antiviral 22.4µM, HCV inhibitor 12.6µM
COc1ccc(NC(=O)c2cc(S(=O)(=O)N3CCCC(C)C3)cn2C)c(OC)c1 (stereo not given)	Lassa entry inh inconclusive (no result: MARV entry inh, HCV inhibitor)
COc1ccccc1N(CC(=O)N/N=C/c1ccc(OCC(=O)NCc2ccco2)cc1)S(=O)(=O)c1ccc(C)cc1	MARV entry inh inconclusive, Lassa entry inh inconclusive, HCV inhibitor 5.01µM (no result: HCMV antiviral)
Cc1oc(-c2cccc(Cl)c2)nc1CN1CCCC(C(=O)N2CCN(c3ccc(F)cc3)CC2)C1 (stereo not given)	MARV entry inh inconclusive, FMDV antiviral inconclusive (no result: HCV inhibitor)
Cc1ccc(CN(C)C(=O)CN2C(=O)NC3(CCCc4ccccc43)C2=O)c(C)c1 (stereo not given)	HCV inhibitor 10µM (no result: MARV entry inh, Lassa entry inh)
CCc1cc2c(=O)n(Cc3ccco3)c(SCC(=O)N(C)C3CCS(=O)(=O)C3)nc2s1 (stereo not given)	Lassa entry inh inconclusive, HCV inhibitor inconclusive
COc1ccc(Nc2nc(-c3sc(NC(C)=O)nc3C)cs2)cc1	none (no result: HCMV antiviral, FMDV antiviral, Lassa entry inh, HCV inhibitor)
Cc1ccc(C(=O)SC2=NCCS2)cc1	FMDV antiviral 35.5µM
CCC(Oc1ccccc1)C(=O)Nc1ccccc1OCc1cc(=O)n2ccccc2n1 (stereo not given)	none (no result: MARV entry inh, HCV inhibitor)
COC(=O)c1c(NC(=O)Cc2coc3cc(C)ccc23)sc2c1CCC2	MARV entry inh inconclusive, FMDV antiviral inconclusive (no result: HCV inhibitor)
Cc1cccc(N(CC(=O)Nc2ccccc2-c2ccccc2)S(=O)(=O)c2ccccc2)c1C	HCMV antiviral -61.3, MARV entry inh inconclusive, HCV inhibitor inconclusive
CC1OC(CC(=O)O)CC2=C1C(=O)c1c(O)cccc1C2=O (stereo not given)	MARV entry inh 0.501µM, FMDV antiviral 3.55µM, Lassa entry inh 0.562µM, HCV inhibitor 0.562µM
COc1ccc(C(CC(=O)N2CCCC2)c2c(OC)cc(OC)c3ccc(=O)oc23)cc1 (stereo not given)	HCV inhibitor 2.8µM (no result: MARV entry inh, Lassa entry inh)
c1cncc(-c2nc(NCCCN3CCOCC3)c3c4c(sc3n2)CCC4)c1	MARV entry inh 10µM, Lassa entry inh inconclusive, HCV inhibitor inconclusive
COC(=O)[C@@H]1CCCN1C(=O)c1cnn(-c2ncc3c(n2)-c2ccccc2CCC3)c1C1CC1	none (no result: HCMV antiviral, MARV entry inh, Lassa entry inh, HCV inhibitor)
CCSC(SCC)[C@H](O)[C@@H](O)[C@H](O)[C@H](O)CO	HCMV antiviral -65
CC1(C)CC(N2CCCC2)=CC(=[N+]2CCCCCC2)C1	HCMV antiviral -97.6, MARV entry inh 1.46µM, FMDV antiviral inconclusive, Lassa entry inh inconclusive, HCV inhibitor inconclusive
O=C(CN1CCCC1)Nc1ccc(OCc2ccccc2)cc1	HCV inhibitor 10µM (no result: MARV entry inh, Lassa entry inh)
O=C(c1ccc(F)cc1)c1cc2ccc(O)cc2oc1=O	MARV entry inh inconclusive
CCCCNS(=O)(=O)c1ccc2nc(-c3cccnc3)cc(C(=O)NCCC)c2c1	HCMV antiviral -66 (no result: MARV entry inh, HCV inhibitor)
CCCN(CC(=O)Nc1ccccc1C)C(=O)CCCOc1ccc(Br)cc1	HCV inhibitor inconclusive (no result: MARV entry inh, Lassa entry inh)
COc1ccccc1NC(=O)N1CCN(c2cc(-c3ccccc3)nc3ncnn23)CC1	HCMV antiviral -95.4, MARV entry inh inconclusive, FMDV antiviral 31.6µM, HCV inhibitor 10µM
Cc1ccc(SCC(=O)Nc2cccc(S(=O)(=O)N3CCOCC3)c2)cc1C	HCV inhibitor inconclusive (no result: MARV entry inh, Lassa entry inh)
COc1ccccc1CNC(=O)COc1ccc(S(=O)(=O)N2CCCC2)cc1	none
CCOC(=O)[C@@](O)(C1C(=O)CC(C)(C)CC1=O)C(F)(F)F	none (no result: HCMV antiviral, FMDV antiviral, Lassa entry inh, HCV inhibitor)
Cn1nnnc1Sc1ncnc2scc(-c3ccc(F)cc3)c12	HCMV antiviral -76, MARV entry inh 8.2µM, FMDV antiviral 16µM, Lassa entry inh 4.1µM, HCV inhibitor inconclusive
C(=NNC1=NCCN1)c1ccnc2ccccc12	none (no result: MARV entry inh, Lassa entry inh, HCV inhibitor)
COC12C(COC(N)=O)C3=C(C(=O)C(C)=C(N)C3=O)N1CC1C2N1C (stereo not given)	HCMV antiviral -104.9, HCV inhibitor inconclusive (no result: MARV entry inh, Lassa entry inh)
CCOc1ccc(C(=O)Nc2c(C)nc(Nc3ccccc3)nc2Nc2ccccc2)cc1OCC	HCMV antiviral inconclusive, MARV entry inh inconclusive (no result: HCV inhibitor)
Cc1c(C=O)c2ccccn2c1C(=O)c1cccc([N+](=O)[O-])c1	HCV inhibitor inconclusive
CSCCC(NC(=O)c1ccccc1Br)C(=O)N1CCN(C/C=C/c2ccccc2)CC1 (stereo not given)	HCMV antiviral -83, HCV inhibitor inconclusive (no result: MARV entry inh, Lassa entry inh)
Cc1cccc(N2CCN(C(=O)C3CCN(S(=O)(=O)c4cccc5nsnc45)CC3)CC2C)c1 (stereo not given)	HCMV antiviral inconclusive, MARV entry inh inconclusive, FMDV antiviral 25µM, Lassa entry inh inconclusive, HCV inhibitor 11µM
CC(C)c1ccc(S(=O)(=O)c2nnn3c2nc(NCCc2ccccc2)c2sccc23)cc1	none (no result: MARV entry inh, HCV inhibitor)
Cc1ccc2c(c1)NC(=O)C(CC(=O)Nc1ccccc1Cl)O2 (stereo not given)	none (no result: Lassa entry inh, HCV inhibitor)
CC1CCN(C(=S)NC(=O)c2ccco2)CC1	HCMV antiviral -68, Lassa entry inh inconclusive
Cc1nc2ccc(F)cc2cc1C(=O)Nc1ccc(Cl)c(Cl)c1	HCMV antiviral -61
CCCn1cc(CN2CCC(n3nccc3NC(=O)c3ccccc3)CC2)c(C)n1	none
CCN(c1ccccc1)S(=O)(=O)c1cccc(C(=O)N2CCN(S(=O)(=O)c3ccccc3)CC2)c1	FMDV antiviral inconclusive, Lassa entry inh inconclusive, HCV inhibitor inconclusive
COc1cc(C(=O)N2CCN(C(=O)c3cc(-c4ccc(Br)cc4)n[nH]3)CC2)cc(OC)c1OC	none (no result: MARV entry inh, Lassa entry inh)
Cc1cc(C)cc(NC(=O)C(=O)NCC(c2ccc3c(c2)OCO3)N2CCOCC2)c1 (stereo not given)	none (no result: MARV entry inh, HCV inhibitor)
COc1cc2c(cc1NC(=O)COC(=O)[C@@H](NC(=O)c1ccccc1)C(C)C)oc1ccccc12	MARV entry inh inconclusive, HCV inhibitor 7.1µM
Cc1ccc(-c2noc(C3CCN(C(=O)Nc4ccc(C#N)cc4)CC3)n2)o1	HCMV antiviral -83.7, Lassa entry inh inconclusive, HCV inhibitor 10µM
CCN1CCCC1CNC(=O)c1cnn(-c2nccc(-c3cc(OC)ccc3OC)n2)c1C (stereo not given)	none (no result: HCMV antiviral, MARV entry inh, Lassa entry inh, HCV inhibitor)
CCSc1ncc(Cl)c(C(=O)N(Cc2ccccc2)Cc2ccco2)n1	HCMV antiviral -100 (no result: HCV inhibitor)
O=C(c1ccc(S(=O)(=O)Cc2ccccc2F)c([N+](=O)[O-])c1)N1CCCCCC1	HCMV antiviral inconclusive, MARV entry inh inconclusive, FMDV antiviral inconclusive, HCV inhibitor inconclusive
COc1ccc(C(=O)Oc2cccc(Nc3ncnc4ccccc34)c2)cc1OC	MARV entry inh inconclusive, FMDV antiviral 20µM, Lassa entry inh inconclusive, HCV inhibitor inconclusive
O=S(=O)(/N=C(/Nc1cccnc1Cl)c1ccccc1)c1ccccc1	none (no result: MARV entry inh, Lassa entry inh)
CC(C)(C)OC(=O)N1CCC(C(=O)Nc2ccc(C(=O)NCCc3ccccc3)cc2)CC1	HCMV antiviral inconclusive, HCV inhibitor inconclusive (no result: MARV entry inh, Lassa entry inh)
Cc1ccc(NC(=O)COC(=O)c2ccco2)cc1S(=O)(=O)N1CCCCC1	none (no result: MARV entry inh, Lassa entry inh, HCV inhibitor)
